What all share (test): NCI-60 one-dose screen, 48 h (100 = growth as untreated, 0 = no growth, -100 = all killed)
One assay relates to NCI-H23 lung. The conditions noted are these: 10 µM unless noted.
A further assay has as its system NCI-H226 lung. The conditions noted are these: 10 µM unless noted.
Another assay concerns NCI-H522 lung. The conditions noted are these: 10 µM unless noted.
In the next assay the test system is COLO 205 colon. The conditions noted are these: 10 µM.
The test system of another assay is K-562 leukemia. The conditions noted are these: 10 µM unless noted.
In a further assay the test system is SF-295 CNS. The conditions noted are these: 10 µM unless noted.
The subject of the next assay is U251 CNS. The conditions noted are these: 10 µM unless noted.
A further assay relates to LOX IMVI melanoma. The conditions noted are these: 10 µM unless noted.
The subject of a further assay is SK-MEL-2 melanoma. The conditions noted are these: 10 µM unless noted.
The test system of the next assay is EKVX NSCLC. The conditions noted are these: 10 µM unless noted.
The subject of the next assay is CAKI-1 renal. The conditions noted are these: 10 µM unless noted.
Another assay has as its system A498 renal. The conditions noted are these: 10 µM unless noted.
For another assay, the system named is MOLT-4 leukemia. The conditions noted are these: 10 µM.
The test system of the next assay is RPMI-8226 leukemia. The conditions noted are these: 10 µM unless noted.
A further assay has as its system SK-OV-3 ovarian. The conditions noted are these: 10 µM unless noted.
The next assay concerns HCT-116 colon. The conditions noted are these: 10 µM unless noted.
In a further assay the test system is NCI-H322M lung. The conditions noted are these: 10 µM unless noted.
Another assay concerns HOP-62 NSCLC. The conditions noted are these: 10 µM unless noted.
In another assay the test system is M14 melanoma. The conditions noted are these: 10 µM unless noted.

SMILES strings stand for the structures. The panel holds about 83,000 compounds, 20% with a hit somewhere; the sample as a whole holds those more often.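 Values shown are percent growth following 48 h exposure of cells in 96-well plates to a single concentration of compound; below 10 was considered active.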 Unmarked numbers belong to inactive results. The source made the active and inactive calls.

Take `CCOc1ccc(C(O)CN(C)Cc2ccccc2)cc1Cl` (stereo unspecified): the growth with NCI-H23 lung is 91.3%; in the assay with NCI-H226 lung, 92.1%; with NCI-H522 lung, 97.1%; with COLO 205 colon, 105%; in the assay with K-562 leukemia, 92.5%; with SF-295 CNS it was 96.1%. The growth in the assay on U251 CNS was 97.4%; in the assay on LOX IMVI melanoma, 98.6%; in the assay on SK-MEL-2 melanoma, 102%; in the assay with EKVX NSCLC, 95.7%; in the assay on CAKI-1 renal, 93.3%; in the assay on A498 renal, 90.5%. In addition, the growth with MOLT-4 leukemia is 96.3%; with RPMI-8226 leukemia it was 104%; with SK-OV-3 ovarian, 109%; in the assay on HCT-116 colon it was 101%.

On to `COc1cc(CNCCc2ccc(Cl)cc2)cc(OC)c1O`, for which the growth was 67% with NCI-H23 lung; 78.9% in the assay on NCI-H322M lung; 83.3% with HOP-62 NSCLC; 16.1% in the assay with NCI-H522 lung; 77.5% with COLO 205 colon; 21.7% with K-562 leukemia. In addition, the growth in the assay on U251 CNS was 58.5%; with LOX IMVI melanoma, 70.7%; in the assay with SK-MEL-2 melanoma, 27.8%; with CAKI-1 renal, 58.4%; in the assay on A498 renal, 66.3%; in the assay with RPMI-8226 leukemia, 42.4%. Moreover, the results for the growth with SK-OV-3 ovarian and in the assay on HCT-116 colon were 82.7% and 60.9%, respectively.

For `CNC(=O)Oc1ccccc1-c1ccccc1`, the growth in the assay on NCI-H226 lung is 113%; with HOP-62 NSCLC, 103%; with NCI-H522 lung, 85.9%; with COLO 205 colon, 113%; in the assay on K-562 leukemia, 99.6%; with SF-295 CNS it was 94.5%. Moreover, the growth in the assay with M14 melanoma was 99.7%; in the assay with LOX IMVI melanoma it was 104%; with SK-MEL-2 melanoma, 76.3%; with CAKI-1 renal it was 95.5%; in the assay on A498 renal, 93.2%; in the assay on RPMI-8226 leukemia it was 99.4%. Moreover, the growth with SK-OV-3 ovarian was 101%; with HCT-116 colon, 99%.

Regarding `CC[C@@]1(C2O[C@@H](C3O[C@@](O)(CC)[C@H](C)C[C@@H]3C)C[C@@H]2C)CC[C@H]([C@]2(C)CCC3(C[C@H](O)[C@@H](C)[C@@H]([C@H](C)[C@@H](OC)[C@H](C)C(=O)O)O3)O2)O1` (stereo partly specified), the growth in the assay on NCI-H23 lung is 16.5%; with NCI-H322M lung, 38.8%; in the assay with EKVX NSCLC it was 26.1%; in the assay with CAKI-1 renal, 24.5%; in the assay on A498 renal, 42.7%; in the assay on MOLT-4 leukemia it was 30.8%. For the same molecule, the growth with SK-OV-3 ovarian was 23%.

As to `CC(=O)O[C@H]1C[C@H](O[C@H]2[C@@H](O)C[C@H](O[C@H]3[C@@H](O)C[C@H](O[C@H]4CC[C@@]5(C)C(CCC6C5C[C@@H](O)[C@]5(C)[C@@H](C7=CC(=O)OC7)CC[C@]65O)C4)O[C@@H]3C)O[C@@H]2C)O[C@H](C)[C@H]1O[C@@H]1O[C@H](CO)[C@@H](O)[C@H](O)[C@H]1O` (stereo partly specified), the growth in the assay on NCI-H23 lung is -64.1% (active); in the assay on NCI-H226 lung, -98.6% (active); in the assay with COLO 205 colon, -74.2% (active); with SF-295 CNS, -84% (active); with M14 melanoma it was -77% (active); in the assay on U251 CNS, -100% (active). Also, the growth was -97.4% (active) in the assay on LOX IMVI melanoma; -94.4% (active) in the assay with CAKI-1 renal; -19.5% (active) in the assay on A498 renal; -0.309% (active) in the assay on RPMI-8226 leukemia; -97.4% (active) with SK-OV-3 ovarian; -90.5% (active) in the assay with HCT-116 colon.

`CCC[CH2][Sn]([CH2]CCC)([CH2]CCC)[O]C(=O)c1ccc(Cl)cc1Cl`: the growth was -65.5% (active) in the assay on NCI-H23 lung; -86.5% (active) with NCI-H322M lung; -82.2% (active) with HOP-62 NSCLC; -73.3% (active) in the assay with NCI-H522 lung; -68.8% (active) with COLO 205 colon; -38.2% (active) in the assay with K-562 leukemia. Also, the growth was -89.9% (active) in the assay on SF-295 CNS; -85.8% (active) with M14 melanoma; -85.8% (active) in the assay on U251 CNS; -70.3% (active) with LOX IMVI melanoma; -73.6% (active) in the assay with SK-MEL-2 melanoma; -65% (active) with EKVX NSCLC. Further, the growth was -92.6% (active) in the assay with CAKI-1 renal, -85.3% (active) in the assay on A498 renal, -29.7% (active) in the assay on RPMI-8226 leukemia and -96% (active) in the assay with SK-OV-3 ovarian.

`N#CC(C#N)=Cc1ccc2ccccc2c1`: the growth with NCI-H23 lung was 100%; with NCI-H226 lung it was 106%; in the assay on HOP-62 NSCLC, 113%; in the assay on NCI-H522 lung, 96.7%; in the assay with COLO 205 colon, 110%; in the assay with K-562 leukemia it was 102%. In addition, the growth was 111% in the assay on SF-295 CNS; 104% in the assay with M14 melanoma; 84% in the assay with LOX IMVI melanoma; 102% with SK-MEL-2 melanoma; 121% in the assay with EKVX NSCLC; 101% with CAKI-1 renal. Also, the growth with RPMI-8226 leukemia was 90.3%; in the assay on SK-OV-3 ovarian, 104%; with HCT-116 colon it was 107%.

Regarding `CC(C)(C)[Si](C)(C)OC1[C@@H](O[Si](C)(C)C(C)(C)C)[C@@H](CNC(=O)NC(=O)CF)O[C@H]1n1cnc2c(NC(=O)Nc3ccccc3)ncnc21` (stereo partly specified), the growth with NCI-H23 lung was 64.7%; in the assay on HOP-62 NSCLC it was 87.1%; in the assay with COLO 205 colon it was 84.4%; in the assay with K-562 leukemia, 37.7%; with SF-295 CNS, 79.5%; in the assay on U251 CNS, 56.6%. The growth with LOX IMVI melanoma was 12.2%; in the assay with CAKI-1 renal, 85.6%; in the assay with A498 renal it was 70.2%; with MOLT-4 leukemia it was -13.4% (active); with RPMI-8226 leukemia, 24.6%; in the assay with HCT-116 colon it was 21.3%.

Turning to `CC1([N+](=O)[O-])COP(=O)(Nc2ccc(F)cc2)OC1` (stereo unspecified), the growth in the assay on NCI-H23 lung was 96.4%; with NCI-H226 lung it was 101%; in the assay with NCI-H522 lung, 89.4%; in the assay on COLO 205 colon, 107%; in the assay on K-562 leukemia it was 103%; in the assay on SF-295 CNS, 106%. For the same molecule, the growth in the assay with M14 melanoma was 101%; with SK-MEL-2 melanoma it was 98%; in the assay with CAKI-1 renal, 107%; in the assay with MOLT-4 leukemia, 83%; in the assay on HCT-116 colon, 99.4%.

With `COc1cc(C2CC(=O)Nc3nc(N)[se]c32)c(OC)c2c1OCO2` (stereo unspecified), the growth with NCI-H23 lung was 99.7%; in the assay on NCI-H322M lung, 22.6%; in the assay on HOP-62 NSCLC, 32.7%; in the assay with NCI-H522 lung, 99.1%; in the assay on COLO 205 colon, 112%; in the assay with SF-295 CNS, 6.71% (active). The growth in the assay with M14 melanoma was 85.1%; in the assay on U251 CNS it was 48%; with LOX IMVI melanoma, 104%; with SK-MEL-2 melanoma, 101%; in the assay on EKVX NSCLC, 94.4%; in the assay with A498 renal it was 102%. Moreover, the growth was 117% in the assay on MOLT-4 leukemia, 119% in the assay on RPMI-8226 leukemia, 78.3% with SK-OV-3 ovarian and 65.7% with HCT-116 colon.

As for `CC[C@]12C=CCN3CC[C@@]4(c5ccc(OC)cc5N(C)[C@H]4[C@@](O)(C(=O)OC)[C@@H]1OC(=O)CCCN1CCN(CCCC(=O)O[C@@H]4[C@]5(CC)C=CCN6CC[C@@]7(c8ccc(OC)cc8N(C)[C@H]7[C@@]4(O)C(=O)OC)[C@@H]65)CC1)[C@@H]32`, the growth was -80.6% (active) in the assay on NCI-H23 lung; -88.5% (active) in the assay on NCI-H322M lung; -82.5% (active) in the assay on HOP-62 NSCLC; -79.9% (active) with NCI-H522 lung; -79% (active) with COLO 205 colon; -62% (active) with K-562 leukemia. For the same molecule, the growth with SF-295 CNS is -85.9% (active); with M14 melanoma it was -80.6% (active); in the assay on U251 CNS, -83.7% (active); with LOX IMVI melanoma, -89.1% (active); in the assay with SK-MEL-2 melanoma, -75.7% (active); in the assay with EKVX NSCLC, -88.4% (active). Besides, the growth in the assay on CAKI-1 renal is -97% (active); with A498 renal it was -58.2% (active); in the assay with MOLT-4 leukemia it was -62.9% (active); in the assay on RPMI-8226 leukemia, -55.2% (active); with SK-OV-3 ovarian, -88.7% (active); in the assay on HCT-116 colon, -84% (active).

The record behind these values is PubChem BioAssay (NCI).
